Bioassay records from PubChem BioAssay.
A selection: hits, their analogues and other compounds. The true share with any hit is near 9.3%.
FLuc counter = counter-screen for miR-21 project: firefly luciferase inhibitors or activators. P08659. purified FLuc, Km substrates, luminescence inhibition. Potency, µM (highest dose often 57.5 µM), for inactives: at the top dose activity change, negative = inhibition, hits mostly inhibitors. actives 6.9% (n = 360,000). AID 588342;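 also: plate controls were vehicle for no effect and reference inhibitor for full effect; nearly all actives have a fitted effect of over 55% in size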
Target sequence (P08659 whole entry, looked up): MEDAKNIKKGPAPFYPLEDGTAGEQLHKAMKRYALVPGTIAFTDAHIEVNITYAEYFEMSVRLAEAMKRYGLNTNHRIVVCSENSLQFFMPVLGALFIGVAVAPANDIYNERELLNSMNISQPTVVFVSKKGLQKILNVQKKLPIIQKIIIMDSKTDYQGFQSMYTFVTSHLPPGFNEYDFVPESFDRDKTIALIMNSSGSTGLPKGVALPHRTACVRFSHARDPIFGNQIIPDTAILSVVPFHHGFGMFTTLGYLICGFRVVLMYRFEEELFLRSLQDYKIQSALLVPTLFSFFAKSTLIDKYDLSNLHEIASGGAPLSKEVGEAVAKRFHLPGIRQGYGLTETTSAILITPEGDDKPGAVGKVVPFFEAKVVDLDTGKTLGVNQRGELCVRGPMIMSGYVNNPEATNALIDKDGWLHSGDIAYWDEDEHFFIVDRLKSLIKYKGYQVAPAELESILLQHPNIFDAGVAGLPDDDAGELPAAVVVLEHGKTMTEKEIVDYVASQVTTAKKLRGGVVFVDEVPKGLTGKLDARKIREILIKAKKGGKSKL
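Purified P. pyralis luciferase, 10 nM final, with Km-level 10 uM D-luciferin and 10 uM ATP in 50 mM Tris acetate pH 7.5, 10 mM Mg acetate, 0.01% Tween-20, 0.05% BSA; 6-point qHTS titration about 60 µM downward; luminescence read.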
ELG1 DNA repair = ELG1-dependent DNA repair inhibition. HEK293T ELG1-luciferase reporter, luminescence, 16 h; DNA damage induced by 5-fluorouridine. Potency, µM (doses to about 46.1 µM), without a hit: top-dose activity change, negative = inhibition, usual class: inhibitors. actives 2.3% (n = 330,000); also: % is scaled to controls: 0 for no effect and ±100 for the full control effect; nearly all actives have a fitted effect of over 55% in size
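Overnight (16 hr) co-exposure of 2,000 cells/well to 5-fluorouridine and compound at 37 °C preceded detection. Luciferase was quantified via ONE-Glo luminescence; loss of signal denotes inhibition.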
ELG1 genotoxic = inducers of genotoxicity in HEK293T ELG1-luciferase cells; Potency, µM (series often up to 46 µM), without a hit: top-dose activity change, positive = activation, most hits filed as activators; AID 504466; HEK293T ELG1-luciferase reporter, luminescence, 16 h; actives 1.3% (n = 330,000); also: % of control where 0% means no effect; nearly all actives have a fitted effect of over 60% in size
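DMSO vehicle served as control against compound-treated ELG1-luciferase HEK293T cells; exposure lasted 16 hr at 37 °C and 5% CO2, followed by ONE-Glo luminescence detection after 30 min.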
Rab9 promoter act = Rab9 promoter activation; Huh7 Rab9 promoter-luciferase reporter, luminescence, 24 h; Potency, µM (doses to about 9.22 µM), for inactives: at the top dose activation, negative = inhibition, usual class: activators; actives 2.8% (n = 320,000); AID 485297; also: % of control where 0% means no effect; nearly all actives have a fitted effect of over 60% in size
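Promoter activation is measured as luciferase luminescence in Huh7 cells stably transfected with a Rab9 promoter–luciferase construct, following 24 h compound exposure at 37 °C and 10 min reagent incubation at ambient temperature.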
SMN2 splice enh = SMN2 splice variant enhancement; Potency, µM (titrated, usually from 46.1 µM), inactives show top-dose activity change, positive = activation, actives largely listed as activators; AID 1458; HEK293 SMN2-luciferase splicing reporter, luminescence, 30-36 h; actives 2.8% (n = 210,000); also: % of control where 0% means no effect; nearly all actives have a fitted effect of over 55% in size
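qHTS luciferase splicing reporter: luminescence rises when SMN2 exon 7 is included in transfected HEK293 cells. Compound exposure lasted 30-36 h at 37C, with 4.5 mM final sodium butyrate as control, followed by a ONE-Glo read.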
NPC1 prom act = activators of NPC1 promoter; Huh7 NPC1 promoter luciferase reporter, 24 h; Potency, µM (doses to about 9.22 µM), without a hit: at the top dose activation, most hits filed as activators; actives 2.4% (n = 320,000); also: % of control where 0% means no effect; nearly all actives have a fitted effect of over 60% in size
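Cells: Huh7 expressing luciferase under the NPC1 promoter, 1500/well. Seeded 2 h, compound added, incubated 24 h at 37 °C. Luciferase reagent, 10 min ambient, then luminescence.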
* hit, by the source's call; ? = inconclusive; . = no result shown; [ ] = dose if it differs, or a comment. Calls follow the shape of the dose curve; as a rule, active = well fitted curve in the direction sought with a large enough effect; inconclusive = small, poorly fitted or top-dose-only effect, or another doubt; inactive = no such curve, though single readings can be large; an effect the other way counts as inactive or inconclusive. Potency is read from the fitted curve at half-maximal effect.

SMILES | FLuc counter | ELG1 DNA repair | ELG1 genotoxic | Rab9 promoter act | SMN2 splice enh | NPC1 prom act
Cc1ccc(NC(=O)COC(=O)c2ccccc2Nc2ccccc2)cc1 | 5% | 5% | 0% | -2% | -23% | 1%
O=C(/C=C/NNC(=O)c1ccccc1)c1ccc(Br)cc1 | 27µM* | 12% | ? | 0% | 4% | 7%
COc1ccc(-c2cc(C(=O)N3CCCCC3)no2)cc1OC | ? | ? | ? | ? | 14% | ?
O=C1CCn2nc(-c3ccc(Cl)cc3)cc2N1 | 19µM* | ? | ? | ? | 13µM* | ?
CC(C)C[C@H](NC(=O)N1CC(=O)Nc2ccccc21)C(=O)N1CCC[C@H]1C(=O)O | 2% | -10% | -3% | 0% | . | -2%
COc1ccc(Br)c(C(=O)Nc2nc3ccccc3[nH]2)c1 | -12% | ? | 24% | ? | . | ?
CC(C)(C)c1ccc(OCCC(=O)OCC(=O)NCc2ccccc2)cc1 | 19µM* | -1% | 6% | -6% | . | 0%
COc1ccc(-c2csc(NC(=O)Nc3ccccc3)n2)cc1 | -3% | -1% | 0% | -2% | . | 0%
Cc1ccn2c(Nc3ccc4c(c3)OCCO4)c(-c3cccs3)nc2c1 | 9.5µM* | . | . | . | -2% | .
CN(C(=O)CSc1ncnc2ccccc12)C1CCCCC1 | 15µM* | ? | ? | 3.5µM* | . | ?
CS(=O)(=O)c1ccc(NC(=O)C2CCCN(C(=O)c3ccc(Cl)cc3)C2)cc1 (stereo unspecified) | 4% | -5% | -4% | -1% | . | 1%
CCN(CCCCCN(C)C)Cc1cc2ccccc2o1 | 7% | 5% | -3% | -3% | ? | 0%
CC(=O)c1c(C)oc2ccc(NS(=O)(=O)c3ccc(C(C)C)cc3)cc12 | -4% | . | . | . | -43% | .
Cc1cc(C(=O)COC(=O)C2COc3ccccc3O2)c(C)n1CC1CCCO1 (stereo unspecified) | 4.8µM* | 2% | -1% | -8% | -4% | 1%
Cc1cc(C(F)(F)F)n2ncc(-c3cccc(Br)c3)c2n1 | 4% | ? | -3% | 9% | 8% | 12%
C/C(=N/NC(=O)c1cc(-c2ccc(Br)s2)[nH]n1)c1ccco1 | 24µM* | -14% | 4% | -8% | -10% | 1%
COc1ccc(N/C=C(/C(C)=O)c2ccccc2)cc1 | 0% | 21% | ? | -9% | -16% | 0%
COc1ccccc1Nc1nc2ccc(C)cc2cc1C#N | 12µM* | -7% | 1% | 16% | 1% | 19%
Cc1ccccc1-c1noc(-c2ccccc2C(=O)NCc2ccco2)n1 | ? | ? | -8% | 7% | . | 13%
Cc1cccc(OCCCC(=O)Nc2ccc(N3CCCCC3)cc2)c1C | -1% | -8% | -1% | -7% | 10% | -1%
CCCCc1n[nH]c2c1/C(=N/O)CC(c1ccccc1)C2 (stereo unspecified) | ? | ? | -4% | 12% | -3% | 10%
CCc1cc2c(=O)c(-c3ccc4c(c3)OCCO4)coc2cc1OS(C)(=O)=O | 4.8µM* | ? | 7% | 3.5µM* | 22µM* | 2.8µM*
COc1cccc(C(=O)OCC(=O)NCCc2ccccc2)c1OC | -4% | ? | 0% | -4% | 2% | -3%
CS(=O)(=O)c1ccc2nc(NC(=O)C3CCCO3)sc2c1 (stereo unspecified) | -2% | 17% | 3% | 1% | . | -1%
CC(C)c1ccc(OCc2cccc(C(=O)N/N=C/c3cccnc3)c2)cc1 | 0.85µM* | ? | 0.46µM* | ? | 0.22µM* | 0.28µM*
SMILES | FLuc counter | ELG1 DNA repair | ELG1 genotoxic | Rab9 promoter act | SMN2 splice enh | NPC1 prom act
O=C(O)c1cccc2c1-c1ccccc1/C2=N\Nc1ccccc1 | 11µM* | ? | 12% | ? | . | 3.2µM*
Cc1cc(NC(=O)c2ccc(Cl)cc2Cl)no1 | 8.5µM* | ? | ? | 2.8µM* | . | 1.4µM*
CN(C)S(=O)(=O)c1ccc(C(=O)Nc2cccc(C(=O)O)c2)cc1 | 21µM* | . | . | . | 14% | .
O=C(Nc1ccccc1C(=O)NCC1CCCO1)c1ccccc1 (stereo unspecified) | -12% | 1% | 0% | -7% | 4% | -4%
O=C(O)c1ccc(/C=N/NC(=O)c2cc3c(ccc4ccccc43)o2)cc1 | 6µM* | -5% | 0% | 11% | . | -2%
Cc1cc(C)cc(OCCn2c(C3CC(=O)N(c4ccccc4Cl)C3)nc3ccccc32)c1 (stereo unspecified) | -9% | . | . | -1% | 7% | 4%
O=C(Cc1csc(NC(=O)Nc2ccc(Cl)cc2)n1)NCc1cccnc1 | 3µM* | ? | 0% | 24% | . | 24%
O=C(C1CCC(Cn2c(=S)[nH]c3ccccc3c2=O)CC1)N1CCN(c2ccccn2)CC1 (stereo unspecified) | 7% | 5.2µM* | -20% | -8% | -111% | -6%
c1ccc(Nc2cccc(Nc3ccccc3)n2)cc1 | 19µM* | ? | ? | ? | -22% | 17%
COc1ccc(N(CC(=O)N2CCN(c3cccc(OC)c3)CC2)S(=O)(=O)c2c(C)noc2C)cc1 | -11% | . | . | . | -1% | .
CS(=O)(=O)c1ccccc1-c1nnc(-c2ccc(Cl)cc2)o1 | ? | 13% | 13% | ? | 4% | -4%
Cc1cc2c(cc1C)CN(c1ccccc1)C2 | 0.67µM* | ? | 2.3µM* | 1µM* | . | 1.1µM*
Cn1c(=O)c2c(SCc3ccccc3)nc(C3CC3)nc2n(C)c1=O | -1% | 20% | 4% | 9% | . | -1%
Cc1ccc(-c2nnc(NC3CCCC3)s2)cc1 | 3µM* | ? | ? | 0.5µM* | . | 0.63µM*
